Reference: ChEMBL document CHEMBL3988442, “University of Dundee, Small-Polar-MMV Screening Library” (2021)

target: Sialic acid-binding Ig-like lectin 9 (Homo sapiens) (UniProt Q9Y336); assay: Hs-Siglec9 ALPHAscreen SOP 20170721; set-up: scale not given: direction of the effect not stated beside the values; settings: 10 µM
Sequence (Q9Y336 whole entry): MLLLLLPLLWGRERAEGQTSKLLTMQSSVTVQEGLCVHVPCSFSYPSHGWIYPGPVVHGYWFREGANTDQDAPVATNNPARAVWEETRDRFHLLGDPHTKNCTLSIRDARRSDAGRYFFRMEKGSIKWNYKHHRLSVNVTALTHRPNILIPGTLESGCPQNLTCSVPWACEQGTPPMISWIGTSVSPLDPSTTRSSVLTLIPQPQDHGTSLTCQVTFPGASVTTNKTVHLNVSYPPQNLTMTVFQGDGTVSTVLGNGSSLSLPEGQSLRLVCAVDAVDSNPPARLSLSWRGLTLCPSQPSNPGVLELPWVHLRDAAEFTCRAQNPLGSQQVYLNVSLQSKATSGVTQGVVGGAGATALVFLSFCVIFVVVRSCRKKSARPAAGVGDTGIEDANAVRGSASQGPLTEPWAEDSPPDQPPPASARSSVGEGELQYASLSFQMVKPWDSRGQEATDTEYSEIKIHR

Row | Structure (SMILES) | Percent Effect [%]
1 | Cc1cnn(CC2CCCN2Cc2coc(-c3ccccc3)n2)c1 (stereo not drawn) | 16.7
2 | Cc1nc(CN2CCOCC3(CCN(c4cccnc4)CC3)C2)cs1 | -0.618
3 | CNS(=O)(=O)c1ccc(C(=O)N2CCCC2Cc2ccccc2)o1 (stereo not drawn) | -2.48
4 | CN(CCC(F)(F)F)C(=O)[C@H]1CSCN1C(=O)OC(C)(C)C | 1.23
5 | O=C(CN1CCOC(Cn2cccn2)C1)Nc1nncs1 (stereo not drawn) | -17.4
6 | CS(=O)(=O)NC1CCCN(C(=O)NCc2cc[nH]n2)C1 (stereo not drawn) | -13.5
7 | c1cnc2c(c1)cc(C1CCOCC1)n2CCN1CCOCC1 | -5.49
8 | CN(C)C(=O)COCc1cncc2c1CCN(Cc1nccn1C)C2 | 17.4
9 | CN(C)S(=O)(=O)N1C[C@@H]2CC[C@H](C1)N(Cc1ccc3nsnc3c1)C2 | 43.5
10 | CN(C)C(CNC(=O)c1cccc(-n2cnnn2)c1)c1ccccc1Cl (stereo not drawn) | -4.62
11 | Cc1cc(C)n(CC2CN(Cc3cscn3)CCO2)n1 (stereo not drawn) | -2.39
12 | Cc1ccc(NC2CCN(C(=O)c3c(C)noc3C)CC2)nn1 | 9.85
13 | Cc1nc(N2CCOCC2)nc2c1CCN(C(=O)NC1CCCC1)CC2 | -6.84
14 | CCOc1nnc(CN(C)CC2CCCN2c2cccnn2)s1 (stereo not drawn) | -2.87
15 | CN1N=C(C(=O)N(Cc2ccco2)C2CC2)CCC1=O | 0.679
16 | COc1cccc(CNC(CN2CCN(C)CC2)c2ccccc2)c1 (stereo not drawn) | -1.53
17 | Cc1csc2c(=O)n3c(nc12)CCN(C(=O)c1cccnc1)CC3 | -1.07
18 | CC(C)n1ncc2cc(NC(=O)N3CCC(N4CCCC4)C3)cnc21 (stereo not drawn) | 7.73
